The text below walks through data of PubChem BioAssay (EPA / NIEHS).

For assay [1], the target named is human Vitamin D Receptor (VDR), VDR (gene 7421) (UniProt P11473). The assay can be described thus: ATG_VDR_TRANS: Attagene TRANS-FACTORIAL HepG2 Assay for human Vitamin D Receptor (VDR) (AID 2283022; active = hit-call score of the fitted dose curve at least 0.9, where 1 is the maximum). Put shortly: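 Steps: transfect HepG2 with GAL4-UAS-driven reporter constructs; dose compounds 24 h; isolate RNA, reverse-transcribe, PCR-amplify with 6-FAM-labelled primer extension and HpaI digestion; quantify fragments by capillary electrophoresis relative to DMSO.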

The nature of assay [2]: BSK_3C_SRB: Viability Assessment in the BioMAP Diversity Plus: 3C Assay (AID 2283023).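 Also: cells read 24 h after compound dosing; fitted both ways against DMSO so a hit may be signal rise or drop.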 Particulars: primary human endothelial cells (HUVEC). Put shortly:
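Absorbance at 560 nm of sulforhodamine B-stained (0.1%) total protein served as a cytotoxicity readout in human umbilical vein endothelial cells, 24 h after chemical treatment. Signal was fitted bidirectionally relative to DMSO.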

Read-out in assay [3]: Matrix Metallopeptidase 1 (MMP1), MMP1 (gene 4312)
The assay can be described thus: BSK_BE3C_MMP1: BioMAP Diversity Plus: BE3C Assay for Matrix Metallopeptidase 1 (MMP1) Biomarker Activity (AID 2283024). Particulars: primary human bronchial epithelial cells; actives raise or lower the signal. Put shortly:
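In this multiplexed primary-cell system, human bronchial epithelium received chemicals for 24 h before an ELISA for MMP1. Values reflect bidirectional fits normalised to the DMSO baseline.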

Read-out in assay [4]: Pselectin, SELP (gene 6403)
The assay can be described thus: BSK_4H_Pselectin: BioMAP Diversity Plus: 4H Assay for Pselectin Biomarker Activity (AID 2283026). Particulars: primary human endothelial cells (HUVEC); actives raise or lower the signal. Put shortly:
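Bidirectional fits against DMSO gave the endpoint. Cells: primary human umbilical vein endothelium, chemical-treated for 24 h before ELISA detection of P-selectin.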

Assay [5] is described as follows: BSK_4H_SRB: Viability Assessment in the BioMAP Diversity Plus: 4H Assay (AID 2283027).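 Also: cells exposed to compound for 24 h before staining.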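 As to AC50: curves fitted both ways versus DMSO so AC50 may be loss or gain.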 Particulars: primary human endothelial cells (HUVEC). In outline:
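Cytotoxicity readout: sulforhodamine B (0.1%) staining of total protein after 10% TCA fixation, measured at 560 nm in human umbilical vein endothelium at 24 h. DMSO set the baseline; fitting was bidirectional.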

Assay [6] in a line: BSK_BE3C_SRB: Viability Assessment in the BioMAP Diversity Plus: BE3C Assay (AID 2283028).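 As to AC50: fitted both ways so AC50 may mark signal gain or loss versus DMSO.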 Particulars: primary human bronchial epithelial cells. In outline: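 Cells (human bronchial epithelial, primary) are treated with chemicals, and after 24 h the parallel cultures are fixed in 10% TCA. These are then stained with 0.1% SRB and read at 560 nm. Gain or loss of signal is fitted relative to DMSO.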

Read-out in assay [7]: Thrombomodulin, THBD (gene 7056)
The assay can be described thus: BSK_3C_Thrombomodulin: BioMAP Diversity Plus: 3C Assay for Thrombomodulin Biomarker Activity (AID 2283029). Particulars: primary human endothelial cells (HUVEC); actives raise or lower the signal. In outline: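 In a multiplexed primary-cell system, human umbilical vein endothelium received chemical and was assayed 24 h later for thrombomodulin by ELISA. Parallel cultures were SRB-stained (0.1% SRB after 10% TCA fixation, read at 560 nm) to flag cytotoxicity.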

Read-out in assay [8]: Urokinase-type plasminogen activator receptor (uPAR), PLAUR (gene 5329)
The assay can be described thus: BSK_4H_uPAR: BioMAP Diversity Plus: 4H Assay for Urokinase-type plasminogen activator receptor (uPAR) Biomarker Activity (AID 2283030). Particulars: primary human endothelial cells (HUVEC); actives raise or lower the signal. Put shortly: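 Cell-surface uPAR ELISA signal, measured 24 h after dosing human umbilical vein endothelial cells, was analyzed with bidirectional fitting relative to DMSO. Parallel SRB staining of total protein tracked overt cytotoxicity.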

Read-out in assay [9]: Vascular endothelial growth factor receptor 2 (Homo sapiens) (UniProt P35968)
The assay can be described thus: BSK_4H_VEGFRII: BioMAP Diversity Plus: 4H Assay for Vascular endothelial growth factor receptor 2 (VEGFR2) Biomarker Activity (AID 2283031).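 As to AC50: cell-surface VEGFR2 protein level quantified by ELISA.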 Particulars: primary human endothelial cells (HUVEC); actives raise or lower the signal. Put shortly:
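ELISA read-out of VEGFRII in primary human umbilical vein endothelium, taken 24 h after chemical treatment. Responses are expressed relative to DMSO, with bidirectional fitting.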

Read-out in assay [10]: Human Leukocyte Antigen - DR isotype (HLADR), HLA-DRA (gene 3122)
The assay can be described thus: BSK_BE3C_HLADR: BioMAP Diversity Plus: BE3C Assay for Human Leukocyte Antigen - DR isotype (HLADR) Biomarker Activity (AID 2283032). Particulars: primary human bronchial epithelial cells; actives raise or lower the signal. In outline: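 BioMAP BE3C format: human bronchial epithelium, 24 h compound treatment, ELISA detection of HLA-DR, with bidirectional analysis relative to DMSO.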

Results filed as inconclusive are left out. The source made the active and inactive calls. The calls were made as follows, unless noted: active = hit-call score of the fitted dose curve at least 0.9, where 1 is the maximum; inactive = score below 0.9.

Chain of human Vitamin D Receptor (VDR), VDR (gene 7421) (P11473 whole entry, looked up, the tested form may be a part): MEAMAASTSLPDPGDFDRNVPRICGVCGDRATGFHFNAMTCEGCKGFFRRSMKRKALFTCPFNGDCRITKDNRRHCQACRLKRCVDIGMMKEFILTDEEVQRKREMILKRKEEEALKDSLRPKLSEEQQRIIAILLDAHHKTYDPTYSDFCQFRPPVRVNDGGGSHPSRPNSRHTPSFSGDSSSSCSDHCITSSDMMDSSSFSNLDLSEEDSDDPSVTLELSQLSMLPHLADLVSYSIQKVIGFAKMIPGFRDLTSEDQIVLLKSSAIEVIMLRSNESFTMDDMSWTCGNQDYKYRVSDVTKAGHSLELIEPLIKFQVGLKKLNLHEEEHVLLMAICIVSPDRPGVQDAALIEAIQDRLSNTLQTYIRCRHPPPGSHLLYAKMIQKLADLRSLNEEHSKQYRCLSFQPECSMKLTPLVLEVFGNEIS

As to `C1=CC2C3C=CC(C3)C2C1` (stereo not drawn), the compound was classed as inactive in assay [1], in assay [2], in assay [3], in assay [4], in assay [5] and in assay [6]. In addition, the outcome in assay [7], in assay [8], in assay [9] and in assay [10] was inactive.

As to `C[Si](C)(C)O[Si](C)(C)C`, the result in assay [1] was inactive.

Turning to `CC1=NN(c2ccc(S(=O)(=O)O)cc2)C(=O)C1`, the result in assay [1] was inactive.

In the case of `Nc1ccc(Cl)c([N+](=O)[O-])c1`, the call in [1] was inactive.

For the compound `BrCc1cccc(Oc2ccccc2)c1`, the compound was classed as inactive in assay [1].

Regarding `OC[C@H]1O[C@@H](Oc2ccc(O)cc2)[C@H](O)[C@@H](O)[C@@H]1O`, the result in assay [1] was inactive.

Broadly, the AC50 is the concentration giving half of the maximal activity seen. Regarding `CCC(C)c1cc([N+](=O)[O-])cc([N+](=O)[O-])c1OC(=O)OC(C)C` (stereo not drawn), the call in [1] was inactive. Further, the half-maximal activity concentration (AC50) in assay [2] is 14.1 µM (active); in assay [3], 35.1 µM (active); in [4], 9.75 µM (active); in [5], 13.9 µM (active); in assay [6] it was 29.4 µM (active); in [7], 20 µM (active). The AC50 in [8] was 13 µM (active); in assay [9] it was 9.93 µM (active); in [10] it was 15.3 µM (active).

As for `C[C@H](CCC(=O)NCC(=O)O)[C@H]1CC[C@H]2[C@@H]3[C@H](O)C[C@@H]4C[C@H](O)CC[C@]4(C)[C@H]3C[C@H](O)[C@]12C`, the compound was classed as inactive in assay [1].

For `CCCCOCC`, the compound was classed as inactive in [1].

On to `COc1cc(C(C)C)ccc1C`, for which, in assay [1], the compound was called inactive.

On to `Cc1cc(S(=O)(=O)O)ccc1N=Nc1c(O)ccc2ccccc12`, for which the call in assay [1] was inactive.

Regarding `C=CC(C)C#N` (stereo not drawn), the call in assay [1] was inactive.

On to `c1ccc(CN(Cc2ccccc2)Cc2ccccc2)cc1`, for which, in [1], the compound was called inactive.

For `CCOC(=O)CC(C)O` (stereo not drawn), the result in assay [1] was inactive.

As for `C=C(C)C1CC=C(C)C(=O)C1` (stereo not drawn), the call in assay [1] was inactive.

On to `O=C(O)COCC(=O)O`, for which the compound was called inactive in [1].

Consider `CN1C(=O)c2ccccc2C1=O`, for which the compound was classed as inactive in assay [1].

For `C=CCOC(=O)CCCCCC`, in [1], the compound was called inactive.

For `OCc1cccc(Oc2ccccc2)c1`, in assay [1], the outcome was inactive.

For the compound `CC(C)(CO)[C@@H](O)C(=O)NCCC(=O)O`, the compound was called inactive in [1].

For the compound `CCCC(O)C(O)CO` (stereo not drawn), the result in assay [1] was inactive.

On to `O=C1OC2(c3ccccc31)c1ccc(O)c(Br)c1Oc1c2ccc(O)c1Br`, for which the compound was classed as inactive in [1], in assay [2], in assay [3], in assay [5] and in [6]. The half-maximal activity concentration (AC50) in assay [4] is 20 µM (active); in assay [7], 20 µM (active); in assay [8], 20 µM (active); in [9], 13.7 µM (active); in assay [10], 10.3 µM (active).

For `CC(C)OCCO`, the result in assay [1] was inactive.

For `CCC(C)S` (stereo not drawn), the call in [1] was inactive.

`CCC(Cl)C(Cl)C(Cl)CC(Cl)C(Cl)C(C)Cl` (stereo not drawn): the compound was classed as inactive in [1].

With `CC(C)Nc1nc(N)nc(Cl)n1`, the compound was called inactive in assay [1].

Regarding `COc1cc([C@@H]2c3cc4c(cc3[C@@H](O[C@@H]3O[C@@H]5CO[C@@H](C)O[C@H]5[C@H](O)[C@H]3O)[C@H]3COC(=O)[C@H]23)OCO4)cc(OC)c1O`, the result in assay [1] was inactive.

With `CC(C)C(OC(=O)c1ccccc1)C(C)(C)COC(=O)c1ccccc1` (stereo not drawn), the compound was called inactive in assay [1].

As for `OCCOCCN1CCN(C2=Nc3ccccc3Sc3ccccc32)CC1`, the result in assay [1] was inactive.

For `CCCCCCCCCCCC(=O)OC[C@@H](O)[C@H]1OC[C@H](O)[C@H]1O`, in assay [1], the outcome was inactive.

Consider `CCCC(=O)c1ccccc1`, for which, in [1], the result was inactive.

As for `COC(=O)C=C(C)CCC=C(C)C`, the outcome in [1] was inactive.

With `COc1cc(Cl)c(OC)cc1N`, the outcome in [1], in assay [2], in assay [3], in assay [4], in assay [5] and in assay [6] was inactive. The outcome in assay [7], in [8], in assay [9] and in assay [10] was inactive.

Consider `CCCOC(=O)c1c(Cl)c(Cl)c(Cl)c(Cl)c1C(=O)OCCC`, for which the compound was classed as inactive in [1].

Regarding `Cc1ccc(OC(=O)c2ccccc2O)cc1`, the compound was called inactive in [1].

As for `CCCCC(CC)C(=O)OC(C)C` (stereo not drawn), the compound was called inactive in [1].

As for `CCC1(c2ccccc2)C(=O)NCNC1=O`, the outcome in [1] was inactive.

`CC=Cc1ccc(OCC)c(O)c1`: the compound was classed as inactive in assay [1], in [2], in [3], in assay [4], in assay [5] and in assay [6]. For the same compound, the result in [7], in assay [8], in [9] and in [10] was inactive.
